Here are results for twelve molecules from ChEMBL document CHEMBL3988442, “University of Dundee, Small-Polar-MMV Screening Library” (2021).

Parameters in all cases: scale not given: direction of the effect not stated beside the values
Experiment [1] has as its target Protein translocase subunit SecA (Escherichia coli (strain K12)) (UniProt P10408). Nature of the experiment: Assay to Identify E. coli SecA ATPase Inhibitors. Format: functional. The conditions noted are these: 30 µM.
The target in experiment [2] is T1, Ubiquitin-activating enzyme e1, putative (Leishmania donovani (strain BPK282A1)) (UniProt E9BSI1).
T1 sequence (whole entry): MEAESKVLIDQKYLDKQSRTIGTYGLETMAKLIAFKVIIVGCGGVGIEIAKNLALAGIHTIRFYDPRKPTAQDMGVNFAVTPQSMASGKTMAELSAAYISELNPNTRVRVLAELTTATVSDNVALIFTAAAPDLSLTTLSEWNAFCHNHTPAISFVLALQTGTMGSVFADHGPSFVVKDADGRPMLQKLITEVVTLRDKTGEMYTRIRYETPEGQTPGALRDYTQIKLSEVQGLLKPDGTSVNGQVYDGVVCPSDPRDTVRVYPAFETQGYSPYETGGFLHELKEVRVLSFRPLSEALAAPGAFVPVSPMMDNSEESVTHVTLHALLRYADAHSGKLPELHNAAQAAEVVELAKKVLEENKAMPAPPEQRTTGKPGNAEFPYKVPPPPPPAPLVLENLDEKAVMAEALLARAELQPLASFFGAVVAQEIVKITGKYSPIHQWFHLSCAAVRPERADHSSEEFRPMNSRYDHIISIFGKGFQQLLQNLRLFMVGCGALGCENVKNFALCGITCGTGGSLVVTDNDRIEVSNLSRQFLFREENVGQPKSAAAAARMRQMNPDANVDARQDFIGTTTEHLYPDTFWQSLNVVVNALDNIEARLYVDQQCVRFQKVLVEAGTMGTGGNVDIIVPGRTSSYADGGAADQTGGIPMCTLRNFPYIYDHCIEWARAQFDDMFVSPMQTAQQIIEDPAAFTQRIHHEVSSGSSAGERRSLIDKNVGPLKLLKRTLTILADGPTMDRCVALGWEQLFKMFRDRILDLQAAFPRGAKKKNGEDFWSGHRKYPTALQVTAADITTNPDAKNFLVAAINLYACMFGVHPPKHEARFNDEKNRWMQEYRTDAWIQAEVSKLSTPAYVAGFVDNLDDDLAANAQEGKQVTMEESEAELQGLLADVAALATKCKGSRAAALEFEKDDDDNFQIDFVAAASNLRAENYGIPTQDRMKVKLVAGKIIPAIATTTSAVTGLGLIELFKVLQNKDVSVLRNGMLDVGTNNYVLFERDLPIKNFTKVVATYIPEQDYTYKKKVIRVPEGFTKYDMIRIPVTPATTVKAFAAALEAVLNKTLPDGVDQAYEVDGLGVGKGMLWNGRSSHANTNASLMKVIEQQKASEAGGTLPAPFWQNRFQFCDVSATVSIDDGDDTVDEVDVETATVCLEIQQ
Nature of the experiment: Leishmania donovani Ubiquitin Activating Enzyme (LdE1). The conditions noted are these: 30 µM. The experiment is classed as functional.

Experiment [3] addresses Sialic acid-binding Ig-like lectin 9 (Homo sapiens) (UniProt Q9Y336). The experiment can be described thus: Hs-Siglec9 ALPHAscreen SOP 20170721. The following applies: 10 µM.
In the next experiment the test system is Trypanosoma cruzi. The experiment can be described thus: Trypanosoma cruzi phosphomannomutase and mannose-1-phosphate guanylyltransferase assay. The experiment is classed as functional. The conditions noted are these: 10 µM.
The target of experiment [4] is T2, Arginase-2, mitochondrial (Homo sapiens) (UniProt P78540).
T2 sequence (whole entry): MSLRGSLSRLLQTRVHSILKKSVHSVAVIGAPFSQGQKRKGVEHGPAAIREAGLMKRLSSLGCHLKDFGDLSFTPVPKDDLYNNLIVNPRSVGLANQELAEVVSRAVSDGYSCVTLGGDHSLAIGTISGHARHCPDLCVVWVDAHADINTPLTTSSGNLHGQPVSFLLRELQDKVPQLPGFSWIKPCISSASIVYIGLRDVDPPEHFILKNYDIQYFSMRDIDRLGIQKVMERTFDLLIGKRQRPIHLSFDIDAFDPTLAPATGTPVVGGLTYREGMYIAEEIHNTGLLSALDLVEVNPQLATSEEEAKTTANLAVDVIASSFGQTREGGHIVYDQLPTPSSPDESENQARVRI
The experiment can be described thus: in vitro enzyme assay to detect the production of urea directly proportional to the activity of Arginase II. Note: in the data most compounds retested in dose-response had high values. The experiment is classed as functional. The conditions noted are these: 33.3 µM.

Experiment [5] addresses T3, Proteasome subunit beta (Trypanosoma cruzi) (UniProt O96673).
T3 sequence (whole entry): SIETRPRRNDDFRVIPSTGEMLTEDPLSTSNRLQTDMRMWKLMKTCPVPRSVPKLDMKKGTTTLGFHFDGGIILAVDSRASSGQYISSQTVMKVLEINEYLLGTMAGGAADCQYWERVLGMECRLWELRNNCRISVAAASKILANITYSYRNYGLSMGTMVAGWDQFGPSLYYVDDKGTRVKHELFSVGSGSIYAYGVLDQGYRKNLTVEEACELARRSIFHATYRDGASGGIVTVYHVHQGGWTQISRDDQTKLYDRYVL
The experiment can be described thus: Trypanosoma cruzi proteasome chymotrypsin-like activity (TcProtChymo) assay. Note: in the data most compounds retested in dose-response had high values. The following applies: 9.37 µM. Format: functional.

For another experiment, the species on record is Homo sapiens. Nature of the experiment: To identify inhibition of the IFN signalling (Jak-Stat) pathway via expression of an eGFP reporter gene under the control of an IFN-stimulated response element (ISRE) containing MxA promoter. Format: functional. The conditions noted are these: 30 µM.
Experiment [6] deals with T4, Tyrosyl-tRNA synthetase, putative (Trypanosoma cruzi (strain CL Brener)) (UniProt Q4DSP6).
T4 sequence (whole entry): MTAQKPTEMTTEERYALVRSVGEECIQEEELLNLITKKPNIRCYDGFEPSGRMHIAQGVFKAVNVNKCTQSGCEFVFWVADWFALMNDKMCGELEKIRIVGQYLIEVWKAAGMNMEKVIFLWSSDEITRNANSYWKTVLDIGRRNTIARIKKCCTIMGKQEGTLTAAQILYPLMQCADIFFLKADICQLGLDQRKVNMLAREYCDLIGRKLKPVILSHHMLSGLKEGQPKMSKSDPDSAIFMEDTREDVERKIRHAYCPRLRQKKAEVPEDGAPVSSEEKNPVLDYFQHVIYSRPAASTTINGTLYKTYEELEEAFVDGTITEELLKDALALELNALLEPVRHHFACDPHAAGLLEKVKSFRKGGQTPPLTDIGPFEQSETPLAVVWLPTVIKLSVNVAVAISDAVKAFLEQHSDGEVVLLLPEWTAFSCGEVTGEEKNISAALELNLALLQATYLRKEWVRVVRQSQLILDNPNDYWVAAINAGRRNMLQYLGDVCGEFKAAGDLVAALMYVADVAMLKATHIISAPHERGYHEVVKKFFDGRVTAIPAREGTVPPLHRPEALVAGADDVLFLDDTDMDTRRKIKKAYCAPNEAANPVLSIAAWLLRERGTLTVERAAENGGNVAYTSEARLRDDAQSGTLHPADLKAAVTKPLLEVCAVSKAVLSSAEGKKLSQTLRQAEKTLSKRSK
Nature of the experiment: Trypanosoma cruzi tyrosyl tRNA synthetase (TcYRS) _High Tyrosine SOP. Note: in the data most compounds retested in dose-response had high values. The conditions noted are these: 30 µM. The experiment is classed as functional.

The target of experiment [7] is T4, Tyrosyl-tRNA synthetase, putative (Trypanosoma cruzi (strain CL Brener)). Nature of the experiment: Trypanosoma cruzi tyrosyl tRNA synthetase (TcYRS) SOP. The following applies: 30 µM. The experiment is classed as functional.
Experiment [8] has as its target Chromo domain-containing protein 1 (Saccharomyces cerevisiae (strain ATCC 204508 / S288c) (Baker's yeast)) (UniProt P32657). Nature of the experiment: ScCHD-1 Enzyme Inhibition Assay. Note: in the data most compounds retested in dose-response had high values. The experiment is classed as functional. The following applies: 30 µM.

Each structure is given as a SMILES string. For part of these data: Measured potencies and affinities stand elsewhere.

Sequence of Protein translocase subunit SecA (Escherichia coli (strain K12)) (P10408 whole entry): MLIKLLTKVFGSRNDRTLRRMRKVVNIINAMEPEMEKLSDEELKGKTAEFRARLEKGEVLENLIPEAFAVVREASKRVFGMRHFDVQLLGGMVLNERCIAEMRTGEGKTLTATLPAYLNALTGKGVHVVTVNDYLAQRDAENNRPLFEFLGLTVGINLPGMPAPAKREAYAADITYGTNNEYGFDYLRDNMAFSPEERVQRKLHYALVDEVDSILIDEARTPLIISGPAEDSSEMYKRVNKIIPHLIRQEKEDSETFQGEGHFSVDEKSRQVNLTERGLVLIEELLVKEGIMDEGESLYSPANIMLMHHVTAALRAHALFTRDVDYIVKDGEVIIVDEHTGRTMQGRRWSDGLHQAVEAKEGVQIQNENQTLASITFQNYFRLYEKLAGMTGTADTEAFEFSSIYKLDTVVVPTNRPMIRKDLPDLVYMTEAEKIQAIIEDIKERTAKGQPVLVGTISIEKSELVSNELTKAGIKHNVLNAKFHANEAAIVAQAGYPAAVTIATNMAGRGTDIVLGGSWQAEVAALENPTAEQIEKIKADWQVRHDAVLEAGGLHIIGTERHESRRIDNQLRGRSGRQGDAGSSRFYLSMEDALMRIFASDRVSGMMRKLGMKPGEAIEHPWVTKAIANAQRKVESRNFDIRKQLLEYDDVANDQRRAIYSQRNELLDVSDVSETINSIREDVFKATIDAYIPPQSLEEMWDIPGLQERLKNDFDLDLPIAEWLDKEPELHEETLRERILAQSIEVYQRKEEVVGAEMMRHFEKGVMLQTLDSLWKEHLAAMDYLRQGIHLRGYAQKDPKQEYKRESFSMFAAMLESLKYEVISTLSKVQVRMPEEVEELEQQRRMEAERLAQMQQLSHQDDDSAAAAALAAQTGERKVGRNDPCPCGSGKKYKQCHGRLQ
Sequence of Chromo domain-containing protein 1 (Saccharomyces cerevisiae (strain ATCC 204508 / S288c) (Baker's yeast)) (P32657 whole entry, the tested form may be a part): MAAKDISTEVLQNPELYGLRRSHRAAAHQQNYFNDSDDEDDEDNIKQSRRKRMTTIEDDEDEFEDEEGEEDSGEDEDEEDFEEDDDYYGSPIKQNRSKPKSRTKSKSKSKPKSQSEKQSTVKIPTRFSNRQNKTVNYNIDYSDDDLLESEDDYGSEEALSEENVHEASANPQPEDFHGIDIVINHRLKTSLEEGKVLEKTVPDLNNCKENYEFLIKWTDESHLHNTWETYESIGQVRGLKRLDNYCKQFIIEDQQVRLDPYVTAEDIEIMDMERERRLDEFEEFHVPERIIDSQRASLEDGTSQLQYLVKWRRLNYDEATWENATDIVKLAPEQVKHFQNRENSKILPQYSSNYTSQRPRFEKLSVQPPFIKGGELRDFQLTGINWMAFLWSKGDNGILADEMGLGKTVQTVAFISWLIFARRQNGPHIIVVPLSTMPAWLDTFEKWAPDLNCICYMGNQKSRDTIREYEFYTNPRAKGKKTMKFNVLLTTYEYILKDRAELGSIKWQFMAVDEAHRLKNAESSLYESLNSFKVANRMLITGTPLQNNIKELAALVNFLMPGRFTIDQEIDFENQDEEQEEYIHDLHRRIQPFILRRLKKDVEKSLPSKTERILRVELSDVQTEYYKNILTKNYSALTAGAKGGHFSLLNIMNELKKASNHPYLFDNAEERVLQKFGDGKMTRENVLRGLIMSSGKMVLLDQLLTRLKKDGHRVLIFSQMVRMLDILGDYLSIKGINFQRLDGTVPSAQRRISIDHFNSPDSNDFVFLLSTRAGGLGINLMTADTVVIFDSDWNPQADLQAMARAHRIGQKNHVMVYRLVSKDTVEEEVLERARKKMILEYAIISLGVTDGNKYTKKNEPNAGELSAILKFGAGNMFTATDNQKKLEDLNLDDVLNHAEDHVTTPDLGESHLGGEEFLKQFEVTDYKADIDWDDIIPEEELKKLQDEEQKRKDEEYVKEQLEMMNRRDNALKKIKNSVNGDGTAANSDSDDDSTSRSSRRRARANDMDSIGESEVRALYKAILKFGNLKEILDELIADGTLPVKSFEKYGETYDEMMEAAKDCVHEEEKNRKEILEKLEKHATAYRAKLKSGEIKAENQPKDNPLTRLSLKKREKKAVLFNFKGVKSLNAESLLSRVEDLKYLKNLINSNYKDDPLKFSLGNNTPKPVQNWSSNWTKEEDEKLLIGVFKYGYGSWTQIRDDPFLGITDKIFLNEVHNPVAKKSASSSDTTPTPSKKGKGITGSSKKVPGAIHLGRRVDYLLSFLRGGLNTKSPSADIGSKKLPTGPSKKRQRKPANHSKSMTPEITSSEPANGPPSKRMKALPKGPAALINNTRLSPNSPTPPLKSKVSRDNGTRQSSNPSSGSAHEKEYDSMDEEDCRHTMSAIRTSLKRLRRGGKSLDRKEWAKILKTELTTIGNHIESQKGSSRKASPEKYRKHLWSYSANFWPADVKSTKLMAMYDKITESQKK
Sequence of Sialic acid-binding Ig-like lectin 9 (Homo sapiens) (Q9Y336 whole entry): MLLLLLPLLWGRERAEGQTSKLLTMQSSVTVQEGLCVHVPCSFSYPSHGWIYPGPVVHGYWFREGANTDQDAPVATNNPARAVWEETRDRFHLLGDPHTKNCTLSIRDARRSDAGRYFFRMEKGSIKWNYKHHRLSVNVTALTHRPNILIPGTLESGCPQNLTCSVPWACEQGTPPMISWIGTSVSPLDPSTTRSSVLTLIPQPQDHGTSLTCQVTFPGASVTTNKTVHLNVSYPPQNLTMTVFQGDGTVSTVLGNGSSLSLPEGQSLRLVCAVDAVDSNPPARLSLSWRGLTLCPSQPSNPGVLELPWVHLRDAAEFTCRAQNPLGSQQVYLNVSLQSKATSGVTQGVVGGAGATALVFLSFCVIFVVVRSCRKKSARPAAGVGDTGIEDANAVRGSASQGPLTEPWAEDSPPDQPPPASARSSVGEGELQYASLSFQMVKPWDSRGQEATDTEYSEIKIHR

As for `CCOC1COC2(CCN(Cc3ccc4c(c3)OCO4)CC2)C1` (stereo not given), the Percent Effect in [1] is -2.81%; in experiment [2], 19.5%; in [3] it was 5.28%; in the experiment with Trypanosoma cruzi, -1.13%; in experiment [4] it was 3.65%; in experiment [5] it was 5.06%. The Percent Effect was 17.9% in the experiment listed under Homo sapiens, 8.7% in experiment [6], 12.5% in experiment [7] and -4.64% in [8].
For the molecule `CC(C)NC(=O)C1CN(C(=O)Nc2ccccc2)CC12CCOCC2` (stereo not given), the Percent Effect in experiment [1] is -8.24%; in experiment [2] it was 3.9%; in experiment [3], -2.62%; in the experiment on Trypanosoma cruzi it was -3.02%; in experiment [4], 1.22%; in [5], 22.9%. The Percent Effect in the experiment listed under Homo sapiens is 14.5%; in experiment [6], 6.84%; in experiment [7] it was 2.56%; in [8], -3.13%.
Consider `CC(C)n1ccnc1C1CCN(C(=O)c2cc[nH]n2)CC1`, for which the Percent Effect in experiment [1] was -1.49%; in experiment [2] it was 8.11%; in [3] it was 10.9%; in the experiment on Trypanosoma cruzi, 5.53%; in [4] it was 14.3%; in experiment [5], 13.2%. Further, the Percent Effect in the experiment listed under Homo sapiens was 31.6%; in [6], 7.98%; in [7], 19.5%; in experiment [8] it was -4.41%.
With `O=C(c1ccc(F)cc1Cl)N1CCC(Nc2cccnn2)CC1`, the Percent Effect in [1] was -3.11%; in experiment [2], 18.2%; in [3] it was 7.17%; with Trypanosoma cruzi, 5.41%; in experiment [4] it was -4.71%; in [5] it was 7.37%. For the same molecule, the Percent Effect in the experiment filed under Homo sapiens was 15.6%; in [6], 5.88%; in experiment [7], 18.8%; in experiment [8] it was -15.5%.
Consider `CCN1CCC2(CCC(=O)N2Cc2cccc(C)n2)CC1`, for which the Percent Effect in experiment [1] was -2.48%; in [2], 9.09%; in [3], -0.0986%; with Trypanosoma cruzi it was -0.188%; in [4] it was 0.457%; in [5] it was 2.49%. For the same molecule, the Percent Effect is -13.7% in the experiment filed under Homo sapiens, 7.73% in [6], 15% in [7] and -11.3% in experiment [8].
For `O=C(c1cccs1)N1CC[C@H](O)[C@@H]1Cc1ccccc1`, the Percent Effect is -8.07% in [1]; 9.09% in experiment [2]; 8.03% in experiment [3]; -0.563% in the experiment with Trypanosoma cruzi; 0.457% in experiment [4]; 0.601% in experiment [5]. Besides, the Percent Effect in the experiment filed under Homo sapiens is 23.5%; in experiment [6], 0.966%; in experiment [7], 7.5%; in [8], -9.97%.
For `Cc1nccn1-c1cccc(C2CCCN(C(=O)c3cc[nH]n3)C2)n1` (stereo not given), the Percent Effect was 0.661% in experiment [1]; 25.3% in [2]; -9.09% in experiment [3]; 0.395% with Trypanosoma cruzi; -3.98% in experiment [4]; 17.9% in experiment [5]. Also, the Percent Effect is 32.9% in the experiment listed under Homo sapiens, 1.06% in [6], 10% in experiment [7] and -7.28% in experiment [8].
As to `CC(=O)N1CCC2(CCN(C(=O)c3ccc(Cl)c(C(F)(F)F)c3)CC2)C1`, the Percent Effect in [1] was -7.31%; in experiment [2], 6.49%; in experiment [3] it was 5.74%; with Trypanosoma cruzi it was 0.292%; in experiment [4] it was -0.405%; in [5] it was 7.5%. Also, the Percent Effect in the experiment filed under Homo sapiens is -12.1%; in experiment [6], 6.84%; in experiment [7], 7.69%; in experiment [8], 3.63%.
`Cc1cncc(C(=O)N2Cc3ccccc3C3(CCN(C)CC3)C2)c1`: the Percent Effect is 0.817% in experiment [1]; 1.3% in experiment [2]; -5.76% in [3]; -4.38% with Trypanosoma cruzi; 4.05% in [4]; 3.09% in [5]. The Percent Effect in the experiment listed under Homo sapiens was -17%; in [6], -2.63%; in [7] it was -15.4%; in [8], -3.41%.
As for `COc1ccc(C(C)NC(=O)NCCCn2cncn2)cc1F` (stereo not given), the Percent Effect in experiment [1] is -2.93%; in [2], 16%; in experiment [3], 2.65%; in the experiment on Trypanosoma cruzi it was -0.602%; in [4], 1.77%; in [5], 8.57%. Also, the Percent Effect in the experiment listed under Homo sapiens was -15.1%; in experiment [6] it was 6.84%; in experiment [7], 17.9%; in [8], -9.21%.
In the case of `CCCS(=O)(=O)N1CCN(c2ccnc(N3CCCC3)n2)CC1`, the Percent Effect in [1] is -0.256%; in experiment [2] it was 0%; in experiment [3], 12.4%; in the experiment on Trypanosoma cruzi it was 6.89%; in experiment [4], 8.04%; in experiment [5] it was 6.85%. For the same molecule, the Percent Effect in the experiment listed under Homo sapiens was -21.8%; in experiment [6], 2.66%; in experiment [7], 4.88%; in experiment [8] it was -3%.
As for `c1cncc(N2CCOCC3(CCCN(c4nncs4)C3)C2)c1` (stereo not given), the Percent Effect in experiment [1] was -4.46%; in experiment [2], -3.9%; in [3], -2.68%; in the experiment with Trypanosoma cruzi, -1.27%; in experiment [4], -2.02%; in experiment [5], 7.33%. The Percent Effect was determined as 2.84% in the experiment filed under Homo sapiens, 2.63% in [6], 7.69% in experiment [7] and 3.64% in [8].
